Source: PubChem BioAssay
Values without a mark were called inactive. No rule for the calls is given here.

test system: Aerobactin synthetase IucA (Klebsiella pneumoniae hvKP1); experiment: IucA enzyme inhibition, primary screen, biochemical, Spectrum library (AID 1346200); details: malachite green pyrophosphate, A620, at 8 µM, active compounds read low;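 also: 100% = wells without compound and 0% = wells lacking enzyme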

| SMILES | activity remaining [%] |
| --- | --- |
| Clc1ccc(C(Cn2ccnc2)OCc2ccsc2Cl)c(Cl)c1 (stereo not drawn) | 109 |
| O=c1cc(-c2cc(O)c(O)c(O)c2)oc2cc(O)cc(O)c12 | 101 |
| C[N+](C)(C)CC(O)CC(=O)O (stereo not drawn) | 99.1 |
| C=CC(C1=CC(=O)C(OC)=CC1=O)c1ccc(OC)cc1 (stereo not drawn) | 109 |
| CCCCC(=O)N(Cc1ccc(-c2ccccc2-c2nn[nH]n2)cc1)[C@H](C(=O)O)C(C)C | 121 |
| COc1ccc2cc(CCC(C)=O)ccc2c1 | 99.8 |
| CCOc1ccc(NC(C)=O)cc1 | 97.1 |
| O=c1cc(-c2cccc(O)c2)oc2ccc(O)cc12 | 101 |
| OC[C@H]1O[C@@H](O[C@H]2[C@H](O)[C@@H](O)[C@@H](O)O[C@@H]2CO)[C@H](O)[C@@H](O)[C@@H]1O | 107 |
| CCn1cc(C(=O)O)c(=O)c2cc(F)c(N3CCNCC3)cc21 | 115 |
| Cc1ccc(S(=O)(=O)NC(=O)NN2CC3CCCC3C2)cc1 (stereo not drawn) | 121 |
| O=C1CCC(N2C(=O)c3ccccc3C2=O)C(=O)N1 (stereo not drawn) | 117 |
| COc1cnc(NS(=O)(=O)c2ccc(N)cc2)nc1 | 113 |
| COc1ccc(-c2cc(C(F)F)nn2-c2ccc(S(N)(=O)=O)cc2)cc1F | 123 |
| NC[C@H]1O[C@H](OC2[C@@H](N)C[C@@H](N)[C@H](O[C@H]3O[C@H](CO)[C@@H](O)[C@H](N)[C@H]3O)[C@H]2O)[C@H](O)[C@@H](O)[C@@H]1O (stereo partly drawn) | 97 |
| CC(C)(C)CC(C)(C)c1ccc(OCCOCC[N+](C)(C)Cc2ccccc2)cc1 | 113 |
| CN(C)CC/C=C1/c2ccccc2COc2ccccc21 | 99.3 |
| CCCc1ncc(C[n+]2ccccc2C)c(N)n1 | 111 |
| COc1cccc(OC)c1C(=O)N[C@@H]1C(=O)N2[C@@H]1SC(C)(C)[C@@H]2C(=O)O | 85.9 |
| CC(=O)Oc1c(C)c(C)c2c(c1C)CCC(C)(CCCC(C)CCCC(C)CCCC(C)C)O2 (stereo not drawn) | 96.6 |
| C[C@H]1CC[C@@H](C(C)(C)O)CC2=C1CC[C@@H]2C | 102 |
| C[C@H]1[C@H](C)CC[C@]2(CO)CC[C@]3(C)C(=CCC4[C@@]5(C)CC[C@H](O)C(C)(C)C5CC[C@]43C)[C@H]12 (stereo partly drawn) | 117 |
| CC1(C)S[C@@H]2[C@H](NC(=O)C(C(=O)O)c3ccccc3)C(=O)N2[C@H]1C(=O)O (stereo partly drawn) | 114 |
